Results on ten molecules are retold here after PubChem BioAssay (NCI).

This is part of a sample that, as a whole, favours compounds with a hit. Of some 79,000 tested, about 15% had one in any assay. Unmarked numbers belong to inactive results. Activity calls are given as the source filed them. No stated cut-off is given here; in the data, active means growth inhibition above about 70%; inactive means the rest.

Experiment [1] can be described thus: NCI Yeast Anticancer Drug Screen. Data for the rad50 strain (AID 155).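 Further: 0% = growth of vehicle-only cultures of the same strain.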 The conditions noted are these: S. cerevisiae rad50 strain growth inhibition, stronger effect = higher value. The procedure, abridged: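 Inhibition values express reduced yeast growth in compound-treated cultures relative to vehicle-treated controls.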
Experiment [2] in a line: NCI Yeast Anticancer Drug Screen. Data for the mec2-1 strain (AID 157). The settings on record: S. cerevisiae mec2-1 strain, stronger effect = higher value. In a few lines: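 Readout is yeast growth inhibition, normalised to vehicle-treated controls, in the mec2-1 strain exposed to compound.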
A short description of experiment [3]: NCI Yeast Anticancer Drug Screen. Data for the sgs1 mgt1 strain (AID 161).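 Further: 0% = growth of cultures given vehicle only.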 The settings on record: S. cerevisiae sgs1 mgt1 strain, stronger effect = higher value. In a few lines:
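Growth of a repair-deficient yeast mutant was monitored after compound treatment and expressed as inhibition relative to vehicle-treated cultures.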

Experiment [4] in a line: NCI Yeast Anticancer Drug Screen. Data for the cln2 rad14 strain (AID 165).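 Further: 0% = growth equal to vehicle treated cultures.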 The conditions noted are these: S. cerevisiae cln2 rad14 strain, stronger effect = higher value. In a few lines:
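Relative to vehicle controls, growth inhibition of compound-treated cln2 rad14 yeast was recorded.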

Experiment [5] is described as follows: NCI Yeast Anticancer Drug Screen. Data for the bub3 strain (AID 167). The settings on record: S. cerevisiae bub3 mutant strain, stronger effect = higher value. The procedure, abridged: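 Steps: expose the mutant yeast strain to compound; grow alongside vehicle-treated cultures; measure growth; express inhibition against the vehicle cultures.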
Experiment [6] is described as follows: NCI Yeast Anticancer Drug Screen. Data for the mlh1 rad18 strain (AID 175). The conditions noted are these: S. cerevisiae mlh1 rad18 strain growth inhibition, stronger effect = higher value. The procedure, abridged: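 Test agents were incubated with a yeast strain of defined genotype (DNA damage repair defect). Inhibition of growth was derived by comparison with vehicle-exposed cultures.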

The mark [7] stands for this setting: at 5.0 µM (retest, dose inferred, filed as 0.5).
The mark [8] stands for this setting: at 50.0 µM (retest, dose inferred, filed as 5.0).

`OC(CCN1CCOCC1)C1c2ccccc2Cc2ccccc21` (configuration not stated): the growth inhibition in experiment [1] (setting [7]) is 6%; in experiment [1] (setting [8]), 74% (active); in experiment [1] (at 50.0 µM) it was 77.2% (active); in experiment [2] (setting [7]), 6%; in experiment [2] (setting [8]), 29%; in experiment [2] (at 50.0 µM), -1%. The growth inhibition is 1% in experiment [3] (setting [7]); 91% (active) in experiment [3] (setting [8]); 60% in experiment [3] (at 50.0 µM); 1% in experiment [4] (setting [7]); 30% in experiment [4] (setting [8]); -28.3% in experiment [4] (at 50.0 µM). The figures for the growth inhibition in experiment [5] (setting [7]), in experiment [5] (setting [8]) and in experiment [5] (at 50.0 µM) were 0%, 76% (active) and 46.6%, respectively.

With `CC(=O)OC(OC(C)=O)c1ccc([N+](=O)[O-])s1`, the growth inhibition in experiment [1] (setting [7]) was -77%; in experiment [1] (setting [8]), 100% (active); in experiment [1] (at 50.0 µM), 99.4% (active); in experiment [2] (setting [7]) it was -18%; in experiment [2] (setting [8]), 100% (active); in experiment [2] (at 50.0 µM), 99.4% (active). For the same molecule, the growth inhibition in experiment [3] (setting [7]) is 10%; in experiment [3] (setting [8]), 100% (active); in experiment [3] (at 50.0 µM) it was 99.5% (active); in experiment [4] (setting [7]), 1%; in experiment [4] (setting [8]) it was 99% (active); in experiment [4] (at 50.0 µM) it was 99.1% (active). The growth inhibition is -7% in experiment [5] (setting [7]); 100% (active) in experiment [5] (setting [8]); 99.5% (active) in experiment [5] (at 50.0 µM); 19% in experiment [6] (setting [7]); 100% (active) in experiment [6] (setting [8]); 99.5% (active) in experiment [6] (at 50.0 µM).

Take `COc1nc2nc(SC(CC(=O)O)C(=O)c3ccc(Cl)cc3)[nH]c2c2ccccc12` (configuration not stated): the growth inhibition in experiment [1] (setting [7]) is 1%; in experiment [1] (setting [8]) it was 7%; in experiment [1] (at 50.0 µM), 10.1%; in experiment [2] (setting [7]) it was 0%; in experiment [2] (setting [8]) it was 1%; in experiment [2] (at 50.0 µM), 7.45%. The growth inhibition in experiment [3] (setting [7]) was 2%; in experiment [3] (setting [8]), -18%; in experiment [3] (at 50.0 µM) it was -3.85%; in experiment [4] (setting [7]), 2%; in experiment [4] (setting [8]) it was -15%; in experiment [4] (at 50.0 µM), -12.1%. Moreover, the growth inhibition in experiment [5] (setting [7]) was -2%; in experiment [5] (setting [8]), -1%; in experiment [5] (at 50.0 µM) it was -5.45%; in experiment [6] (setting [7]), -1%; in experiment [6] (at 50.0 µM), 32.9%.

As for `Cc1ccc(O)c(-c2cscn2)c1`, the growth inhibition was 49% in experiment [1] (setting [7]); 68% in experiment [1] (setting [8]); 62.6% in experiment [1] (at 50.0 µM); 39% in experiment [2] (setting [7]); 60% in experiment [2] (setting [8]); 6.95% in experiment [2] (at 50.0 µM). Besides, the growth inhibition in experiment [3] (setting [7]) is 15%; in experiment [3] (setting [8]) it was 22%; in experiment [3] (at 50.0 µM) it was 55.5%; in experiment [4] (setting [7]), 65%; in experiment [4] (setting [8]), 72% (active); in experiment [4] (at 50.0 µM), 31.5%. Further, the growth inhibition in experiment [5] (setting [7]) is 46%; in experiment [5] (setting [8]) it was 50%; in experiment [5] (at 50.0 µM), 48.5%; in experiment [6] (setting [7]) it was 47%; in experiment [6] (setting [8]), 59%; in experiment [6] (at 50.0 µM) it was 85.7% (active).

As for `O=S(=O)(Nc1ccccn1)c1ccc(NCc2c3ccccc3nc3cc(Cl)ccc23)cc1`, the growth inhibition was 0% in experiment [1] (setting [7]); 65% in experiment [1] (setting [8]); 65.9% in experiment [1] (at 50.0 µM); 4% in experiment [2] (setting [7]); 37% in experiment [2] (setting [8]); 55.2% in experiment [2] (at 50.0 µM). Further, the growth inhibition was -2% in experiment [3] (setting [7]); 66% in experiment [3] (setting [8]); 54.5% in experiment [3] (at 50.0 µM); 6% in experiment [4] (setting [7]); 36% in experiment [4] (setting [8]); 31.9% in experiment [4] (at 50.0 µM). Moreover, the growth inhibition in experiment [5] (setting [7]) was 8%; in experiment [5] (setting [8]) it was 76% (active); in experiment [5] (at 50.0 µM), 34.8%; in experiment [6] (setting [7]) it was 3%; in experiment [6] (setting [8]), 52%; in experiment [6] (at 50.0 µM) it was 71.8% (active).

Regarding `CC[N+]1(C)CCC(O)(c2ccc(Cl)c(Cl)c2)C(C(=O)c2ccc(Cl)c(Cl)c2)C1` (configuration not stated), the growth inhibition in experiment [1] (setting [7]) was 15%; in experiment [1] (setting [8]), 99% (active); in experiment [1] (at 50.0 µM), 99.4% (active); in experiment [2] (setting [7]), 4%; in experiment [2] (setting [8]), 100% (active); in experiment [2] (at 50.0 µM) it was 99.6% (active). Further, the growth inhibition is 11% in experiment [3] (setting [7]); 99% (active) in experiment [3] (setting [8]); 99% (active) in experiment [3] (at 50.0 µM); 6% in experiment [4] (setting [7]); 99% (active) in experiment [4] (setting [8]); 99.5% (active) in experiment [4] (at 50.0 µM). Besides, the growth inhibition in experiment [5] (setting [7]) is 13%; in experiment [5] (setting [8]) it was 100% (active); in experiment [5] (at 50.0 µM), 98.8% (active).

With `O=[N+]([O-])/C(C(Cl)=C(Cl)Cl)=C(/Sc1ccccc1)N1CCCCC1`, the growth inhibition in experiment [1] (setting [7]) is -3%; in experiment [1] (setting [8]), 97% (active); in experiment [1] (at 50.0 µM), 84.9% (active); in experiment [2] (setting [7]), 3%; in experiment [2] (setting [8]) it was 95% (active); in experiment [2] (at 50.0 µM), 88.5% (active). The growth inhibition in experiment [3] (setting [7]) is -17%; in experiment [3] (setting [8]), 93% (active); in experiment [3] (at 50.0 µM) it was 77.6% (active); in experiment [4] (setting [7]), -7%; in experiment [4] (setting [8]), 95% (active); in experiment [4] (at 50.0 µM) it was 85.2% (active). For the same molecule, the growth inhibition in experiment [5] (setting [7]) was -19%; in experiment [5] (setting [8]), 96% (active); in experiment [5] (at 50.0 µM), 86.1% (active); in experiment [6] (setting [7]), -3%; in experiment [6] (setting [8]), 96% (active); in experiment [6] (at 50.0 µM), 77.9% (active).

For `O=C(O)c1cc(Br)ccc1OCc1ccc(Cl)cc1`, the growth inhibition in experiment [1] (setting [7]) is -1%; in experiment [1] (setting [8]), 28%; in experiment [1] (at 50.0 µM), 43.9%; in experiment [2] (setting [7]), -1%; in experiment [2] (setting [8]) it was 19%; in experiment [2] (at 50.0 µM) it was 51.2%. Also, the growth inhibition in experiment [3] (setting [7]) is -7%; in experiment [3] (setting [8]) it was 5%; in experiment [3] (at 50.0 µM), 58%; in experiment [4] (setting [7]), -13%; in experiment [4] (setting [8]) it was 27%; in experiment [4] (at 50.0 µM), 79.4% (active). Moreover, the growth inhibition in experiment [5] (setting [7]) was -8%; in experiment [5] (setting [8]) it was 9%; in experiment [5] (at 50.0 µM), -2.25%.

In the case of `O=[N+]([O-])C1CCC(C2=CSC3CCCCC3N2)CC1` (configuration not stated), the growth inhibition in experiment [1] (setting [7]) is 12%; in experiment [1] (setting [8]), 7%; in experiment [1] (at 50.0 µM), 34.6%; in experiment [2] (setting [7]) it was -16%; in experiment [2] (setting [8]) it was 44%; in experiment [2] (at 50.0 µM), 57.5%. The growth inhibition in experiment [3] (setting [7]) is -9%; in experiment [3] (setting [8]), 23%; in experiment [3] (at 50.0 µM), 38.8%; in experiment [4] (setting [7]), 23%; in experiment [4] (setting [8]), 31%; in experiment [4] (at 50.0 µM), 11.4%. The growth inhibition in experiment [5] (setting [7]) was 0%; in experiment [5] (setting [8]) it was 52%; in experiment [5] (at 50.0 µM), 67.8%; in experiment [6] (setting [7]), -1%; in experiment [6] (setting [8]), 60%; in experiment [6] (at 50.0 µM), 18%.

For the molecule `Fc1ccc(NC(=S)SCc2ccc(Cl)c(Cl)c2)cc1`, the growth inhibition is 4% in experiment [1] (setting [7]); 92% (active) in experiment [1] (setting [8]); 98.1% (active) in experiment [1] (at 50.0 µM); 3% in experiment [2] (setting [7]); 91% (active) in experiment [2] (setting [8]); 99% (active) in experiment [2] (at 50.0 µM). Besides, the growth inhibition in experiment [3] (setting [7]) is 0%; in experiment [3] (setting [8]), 97% (active); in experiment [3] (at 50.0 µM), 98.8% (active); in experiment [4] (setting [7]), -3%; in experiment [4] (setting [8]) it was 92% (active); in experiment [4] (at 50.0 µM), 98.3% (active). For the same molecule, the growth inhibition was 3% in experiment [5] (setting [7]), 90% (active) in experiment [5] (setting [8]) and 98.2% (active) in experiment [5] (at 50.0 µM).
